# Measured values from PubChem BioAssay.
# Where “and” joins values, the source holds several entries; their conditions need not be identical. Identical values can stand only once. Calls of active or inactive are those of the source.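 How the source made its calls, unless noted: active means inhibition at or above 50% relative to wild type and mutant plate controls; inactive means inhibition below 50%.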
# Legend:
# [1] = inhibitors of TNFa-induced NFkB p65 translocation, primary screen, imaging, HUVEC, MLSMR starter and 10KST1 sets (AID 438;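 active means inhibition above 20% together with a positive visual image hit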;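 further: compound added about 3h40 before a 20 min TNFalpha stimulation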;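 on inhibition: signal is the nuclear over cytoplasmic p65 intensity ratio per well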); details: HUVEC TNFa-induced p65 nuclear translocation; cell count: measured here: nuclei count (cytotoxicity indicator), at 2.08 µM; inhibition: at 2 µM, stronger effect = higher value, 0% TNFa-plus-vehicle, 100% no-TNFa wells
# [2] = inhibitors of mutant huntingtin aggregation, primary screen, imaging, exon1htt(103Q)mCFP cells, high-content imaging (AID 483;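 active means visual image review flags a hit and inhibition of aggregation exceeds 20%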;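 further: compound exposure lasted 3 days before fixation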;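 on nuclei count: percent of the per-plate median nuclei count of sample wells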); details: exon1htt(103Q)mCFP cell line, aggregate imaging, at 2 µM; inhibition of aggregation: stronger effect = higher value; nuclei count: measured here: cell count, toxicity
# [3] = inhibitors of E-selectin induction by TNFa, primary screen, imaging, HUVEC, immunofluorescence, MLSMR starter and 10KST1 sets (AID 487;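 active means visually confirmed hit in the image check and inhibition above 20%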;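 on inhibition: signal is fraction of cell area covered by stained E-selectin grains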;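 on nuclei count: 100% = median nuclei count of all wells on the same plate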); details: HUVEC TNFalpha-induced E-selectin immunofluorescence imaging, at 2 µM; inhibition: stronger effect = higher value; nuclei count: measured here: cell number, toxicity
# [4] = DUSP6 inhibitors restoring Erk phosphorylation by chemical complementation, primary imaging in DUSP6-transfected HeLa (AID 609;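 active means compounds giving at least 50% inhibition in the cell-based MKP-3 phosphatase rescue imaging test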;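 on inhibition: phospho-Erk level distribution per well compared with pooled transfected vehicle control wells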); details: HeLa MKP-3 transfected, phospho-Erk imaging KS statistic, at 10 µM, cells stimulated with TPA for 15 min
# [5] = target: Dual specificity protein phosphatase 6 (Homo sapiens) (UniProt Q16828); test: as above; details: HeLa MKP-3 transfected, phospho-Erk imaging KS statistic; at 10 µM; stronger effect = higher value; cells stimulated with TPA for 15 min
# [6] = target: Voltage-gated potassium channel subunit beta-2 (Rattus norvegicus) (UniProt P62483); test: KvBeta enzyme negative modulators, primary screen, biochemical, NADPH fluorescence (AID 622;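 active means fluorescence slope higher than the sample average by over 3 SD, cut at about -0.22 in these data, passing the limit was not always enough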;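 further: slope of raw intensity against log time taken from 70 to 1610 s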); details: recombinant KvBeta, 4-cyanobenzaldehyde reduction, at 10 µM, stronger effect = higher value
# [7] = target: Voltage-gated potassium channel subunit beta-2 (Rattus norvegicus) (UniProt P62483); test: KvBeta positive modulators, primary screen, biochemical, NADPH fluorescence (AID 623;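 active means NADPH fluorescence slope more negative than the mean of all samples by about 3 SD, 99.7% confidence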;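 further: fluorescence intensity change per second fitted from 20 to 320 s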); details: Recombinant KvBeta, NADPH fluorescence decrease slope, 10 min; at 10 µM; stronger effect = lower value
# [8] = target: Alpha-2C adrenergic receptor (Homo sapiens) (UniProt P18825); test: modulators of alpha2C/GIRK thallium flux, primary screen, cell-based, HEK293 alpha2C/GIRK1/2 (AID 624;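 active means fluorescence slope after compound addition differing from the mean of all screened samples at 99.7% confidence, in either direction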;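 further: slope of fluorescence ratio to pre-addition baseline per second over 15 to 24 s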); details: thallium flux BTC fluorescence, at 10 µM, actives lie on both sides
# [9] = inhibitors of larval lipid processing in zebrafish, primary screen, whole organism, PED6 fluorescence, gall bladder and intestine (AID 686;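 active means a full or partial loss of lipid-probe fluorescence in the fish gall bladder, intestine or both, judged by eye; inactive means no fluorescence loss, or compound toxic to the fish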;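 further: larvae 5 to 7 days old with five fish per well; signal comes from phospholipase A2 cleavage of quenched PED6 carried via bile; overnight exposure to compound and PED6 before scoring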); details: Zebrafish larvae PED6 lipid processing, fluorescence scoring; screened at 20 µM (by protocol)
# [10] = inhibitors of Chlamydomonas gravitaxis, primary screen, whole organism, Chlamydomonas reinhardtii, WT vs cilia-less mutant, absorbance, 96-well (AID 463189); details: OD600 absorbance, 2 days, at 10 µM, stronger effect = higher value;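 further: 0% = wild type cc124 cells in DMSO and 100% = ciliumless bld1 mutant cells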
# [11] = inhibitors of Sendai virus-induced IRF3 signaling, primary screen, TLR/RLR signaling modifier project, cell-based, Sendai virus stimulus, luciferase, 10K MLSCN set (AID 602276;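 active means inhibition at or above 50% at 10 µM; inactive means inhibition below 50%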;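 further: firefly luciferase from ISG56 promoter only with Renilla not read in this screen; 0% = Sendai virus plus DMSO and 100% = medium plus DMSO without virus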); details: HEK293 RL24 IRF3 luciferase reporter, at 10 µM, stronger effect = higher value
# [12] = inhibitors of poly I:C-induced TLR3 signaling, primary screen, cell-based, poly I:C stimulus, luciferase, 10K MLSCN set (AID 602277;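 active means inhibition of the reporter signal at or above 50%; inactive means inhibition below 50%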); details: HEK293-TLR3 RL24 IRF3 luciferase reporter, at 10 µM, stronger effect = higher value
# [13] = measured here: cell density z-score
# [14] = measured here: nuclear c-Myc green intensity z-score
# [15] = measured here: nuclear pErk red intensity z-score, stronger effect = higher value
# Chain of Alpha-2C adrenergic receptor (Homo sapiens) (P18825 whole entry, looked up): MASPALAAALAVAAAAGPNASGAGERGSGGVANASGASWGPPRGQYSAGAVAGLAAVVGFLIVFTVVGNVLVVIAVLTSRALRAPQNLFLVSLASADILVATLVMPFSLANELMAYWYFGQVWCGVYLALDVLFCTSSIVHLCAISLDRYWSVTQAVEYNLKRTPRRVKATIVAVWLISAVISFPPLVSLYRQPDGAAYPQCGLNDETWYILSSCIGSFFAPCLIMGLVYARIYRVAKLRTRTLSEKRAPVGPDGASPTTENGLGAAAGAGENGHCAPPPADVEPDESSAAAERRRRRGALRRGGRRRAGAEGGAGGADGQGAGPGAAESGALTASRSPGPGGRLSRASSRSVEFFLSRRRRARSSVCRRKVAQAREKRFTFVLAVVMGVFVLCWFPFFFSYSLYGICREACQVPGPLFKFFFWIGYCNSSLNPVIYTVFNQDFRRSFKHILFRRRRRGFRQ
# Chain of Voltage-gated potassium channel subunit beta-2 (Rattus norvegicus) (P62483 whole entry, looked up): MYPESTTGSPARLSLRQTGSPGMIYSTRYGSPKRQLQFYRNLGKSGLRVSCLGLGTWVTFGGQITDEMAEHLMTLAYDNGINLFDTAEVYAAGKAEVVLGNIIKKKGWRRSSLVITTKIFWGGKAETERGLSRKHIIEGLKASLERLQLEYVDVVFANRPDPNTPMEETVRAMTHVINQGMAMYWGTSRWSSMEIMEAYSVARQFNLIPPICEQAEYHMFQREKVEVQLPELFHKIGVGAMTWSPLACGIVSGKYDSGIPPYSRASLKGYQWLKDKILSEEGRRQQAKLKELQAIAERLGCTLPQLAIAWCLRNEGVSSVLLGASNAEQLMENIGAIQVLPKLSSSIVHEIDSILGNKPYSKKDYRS
# Chain of Dual specificity protein phosphatase 6 (Homo sapiens) (Q16828 whole entry, looked up): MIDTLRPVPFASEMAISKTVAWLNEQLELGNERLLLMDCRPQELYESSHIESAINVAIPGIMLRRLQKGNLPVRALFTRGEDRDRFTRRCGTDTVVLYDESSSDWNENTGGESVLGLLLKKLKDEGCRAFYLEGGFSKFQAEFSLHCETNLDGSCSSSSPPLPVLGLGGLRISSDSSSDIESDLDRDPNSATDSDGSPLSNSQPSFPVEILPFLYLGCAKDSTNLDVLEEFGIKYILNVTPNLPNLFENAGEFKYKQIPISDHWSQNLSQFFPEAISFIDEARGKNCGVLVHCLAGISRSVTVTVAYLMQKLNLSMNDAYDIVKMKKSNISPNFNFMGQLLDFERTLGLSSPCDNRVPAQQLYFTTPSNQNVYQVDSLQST
SMILES,cell count [1],inhibition [1],inhibition of aggregation [2],nuclei count [2] [%],inhibition [3],nuclei count [3] [%],"z-score [4, 13]","z-score [4, 14]","z-score [4, 15]",inhibition [5],fluorescence slope [6],NADPH fluorescence slope [7],slope [8],outcome [9],inhibition [10],inhibition [11],inhibition [12]
O=C(NC1(C(F)(F)F)C(=O)Nc2c1c(=O)[nH]c(=O)n2Cc1ccco1)C1CCCCC1 (stereo not drawn),463,4.1% (inactive),-6.3% (inactive),116,-64.3% (inactive),112,-1.32,1.09,0.0354,3.5% (inactive),-0.49 (inactive),1.3e-05 (inactive),0.00536 (inactive),inactive,30.9% (inactive),12.9% (inactive),19.7% (inactive)
NS(=O)(=O)c1cc2c(cc1Cl)NC(CSCc1ccccc1)=NS2(=O)=O,643,-8.9% (inactive),13.9% (inactive),103,-78.7% (inactive),116,-0.00243,-0.584,-0.561,9.37% (inactive),-0.459 (inactive),-7.8e-05 (inactive),0.00625 (inactive),inactive,2.85% (inactive),10.8% (inactive),33.9% (inactive)
CC(=O)[C@@]1(O)CC[C@H]2[C@@H]3CCC4=CC(=O)CC[C@]4(C)[C@H]3[C@@H](O)C[C@@]21C,623,0.5% (inactive),16.3% (inactive),83,-142% (inactive),140,-0.503,-0.682,0.228,-4.44% (inactive),-0.495 (inactive),-5.2e-05 (inactive),0.00465 (inactive),inactive,-7.94% (inactive),8.03% (inactive),38.5% (inactive)
CSc1ccc2c(c1)N(CCC1CCCCN1C)c1ccccc1S2 (stereo not drawn),643,-2.7% (inactive),4.7% (inactive),89.1,-54.8% (inactive),119,0.315,3.44,1.46,-4.44% (inactive),-0.555 (inactive),-5.2e-05 (inactive),0.00348 (inactive),inactive,77.2% (active) and 160% (active),32% (inactive),30% (inactive)
c1cc2c(cc1C1=Nn3c(nnc3C3CCCCC3)SC1)OCO2,636,-0.8% (inactive),5.8% (inactive),31.9,-52.3% (inactive),113,-0.24,0.613,-0.0709,-6.06% (inactive),-0.481 (inactive),-8.1e-05 (inactive),0.00571 (inactive),inactive,-5.58% (inactive),25.1% (inactive),31% (inactive)
CCN(CC)CCOC(=O)C(c1ccccc1)c1ccccc1,533,-8.8% (inactive),19.8% (inactive),104,-7.9% (inactive),122,-0.21,-0.778,-0.535,7.39% (inactive),-0.478 (inactive),-3.2e-05 (inactive),0.00418 (inactive),inactive,-5.27% (inactive),9.86% (inactive),40.1% (inactive)
COC(=O)c1ccc(C2NC(C(=O)O)CS2)cc1 (stereo not drawn),652,-14.6% (inactive),3.9% (inactive),107,-8.7% (inactive),139,-0.228,-1.99,-1.57,-9.66% (inactive),-0.4 (inactive),-2.2e-05 (inactive),0.00581 (inactive),inactive,5.15% (inactive),14.2% (inactive),18.9% (inactive)
NC(=O)OCC(COC(N)=O)c1ccccc1,615,-7.6% (inactive),-2.4% (inactive),114,-22.5% (inactive),108,1.02,-0.593,-0.701,3.45% (inactive),-0.44 (inactive),-3.1e-05 (inactive),0.00508 (inactive),inactive,-4.89% (inactive) and -8.93% (inactive),17.5% (inactive),34.3% (inactive)
CC(=O)Oc1cc(C(C)C)c(OCCN(C)C)cc1C,467,-9.4% (inactive),22.4% (inactive),95.3,-10.4% (inactive),108,-0.0151,0.045,-0.157,13.3% (inactive),-0.475 (inactive),-5.3e-05 (inactive),0.0046 (inactive),inactive,6.3% (inactive) and 24.6% (inactive),15% (inactive),49.2% (inactive)
